Source: PubChem BioAssay (NCI)
Several values for one entry are separate records, joined by “and”; a condition that tells them apart may be missing. Identical values can stand only once. This is part of a sample that, as a whole, favours compounds with a hit. Of some 83,000 tested, about 20% had one in any assay.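 The test compound was applied at a single concentration to cells in 96-well plates for 48 hours, and percent growth was recorded.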 Activity calls are given as the source filed them. The calls were made as follows: active = growth percent below 10; inactive = the rest.

Assays:
Experiment in all cases: NCI-60 one-dose screen, 48 h (100 = growth as untreated, 0 = no growth, -100 = all killed)
Conditions in all cases: 10 µM unless noted
HT29 colon = system: HT29 colon
SNB-75 CNS = system: SNB-75 CNS
SNB-19 CNS = system: SNB-19 CNS
U251 CNS = system: U251 CNS
PC-3 prostate = system: PC-3 prostate
SK-MEL-5 melanoma = system: SK-MEL-5 melanoma
UACC-62 melanoma = system: UACC-62 melanoma
LOX IMVI melanoma = system: LOX IMVI melanoma
SK-MEL-28 melanoma = system: SK-MEL-28 melanoma
SK-MEL-2 melanoma = system: SK-MEL-2 melanoma
EKVX NSCLC = system: EKVX NSCLC
SN12C renal = system: SN12C renal
TK-10 renal = system: TK-10 renal
CAKI-1 renal = system: CAKI-1 renal
A498 renal = system: A498 renal
CCRF-CEM leukemia = system: CCRF-CEM leukemia
MOLT-4 leukemia = system: MOLT-4 leukemia
ACHN renal = system: ACHN renal
UO-31 renal = system: UO-31 renal

SMILES | growth (HT29 colon) | growth (SNB-75 CNS) | growth (SNB-19 CNS) | growth (U251 CNS) | growth (PC-3 prostate) | growth (SK-MEL-5 melanoma) | growth (UACC-62 melanoma) | growth (LOX IMVI melanoma) | growth (SK-MEL-28 melanoma) | growth (SK-MEL-2 melanoma) | growth (EKVX NSCLC) | growth (SN12C renal) | growth (TK-10 renal) | growth (CAKI-1 renal) | growth (A498 renal) | growth (CCRF-CEM leukemia) | growth (MOLT-4 leukemia) | growth (ACHN renal) | growth (UO-31 renal)
Nc1nc(N)c2nc(CNc3ccc(C(=O)NC(CCC(=O)O)C(=O)O)cc3)cnc2n1 (stereo not drawn) | 32.5% (inactive) and 18.5% (inactive) | 64.3% (inactive) and 41.4% (inactive) | 51% (inactive) and 44.4% (inactive) | 37.9% (inactive) and 26.9% (inactive) | 43.3% (inactive) and 26.6% (inactive) | 24.6% (inactive) and 23.9% (inactive) | 25.3% (inactive) and 24.3% (inactive) | 12% (inactive) and 13.1% (inactive) | 67% (inactive) and 96.9% (inactive) | 60.1% (inactive) and 58.9% (inactive) | 72.9% (inactive) and 44.4% (inactive) | 25.6% (inactive) and 14.7% (inactive) | 54% (inactive) and 48.1% (inactive) | 25.9% (inactive) and 21.9% (inactive) | 45.4% (inactive) and 85.7% (inactive) | 22.6% (inactive) and 29.9% (inactive) | 25.8% (inactive) and 31.5% (inactive) | – | –
CCN(CC)CC(C)(C)C(=O)/C=C/c1ccc(Cl)c(Cl)c1 | -47.4% (active) | 30% (inactive) | -30.1% (active) | -45.8% (active) | -33.8% (active) | 0.295% (active) | -56.2% (active) | -82.4% (active) | -35.5% (active) | -33.2% (active) | 28.2% (inactive) | -43.8% (active) | -34.7% (active) | -32.3% (active) | -24.3% (active) | 5.91% (active) | – | -42.8% (active) | –
Cc1cc(N)c2ccccc2[n+]1CCCCCCCCCC[n+]1c(C)cc(N)c2ccccc21 | 2.09% (active) and -13.8% (active) | 21.3% (inactive) and -8.96% (active) | 21.3% (inactive) and 12.5% (inactive) | -51.1% (active) and 15.5% (inactive) | 8% (active) and 14.1% (inactive) | -57.8% (active) and -99.9% (active) | – | -73% (active) and 37.4% (inactive) | -26.4% (active) | -23.7% (active) and -19.9% (active) | 13.4% (inactive) and 1.53% (active) | 5.16% (active) and 5.31% (active) | 21.1% (inactive) and 35.1% (inactive) | – | -7.94% (active) | 6.34% (active) and 22% (inactive) | -43.9% (active) and 1.26% (active) | 42.8% (inactive) | 19.2% (inactive) and 65.3% (inactive)
O=C1C=CC(=O)N1C1c2ccccc2-c2ccccc21 | 92.9% (inactive) | 74.9% (inactive) | 105% (inactive) | 92.8% (inactive) | 94.1% (inactive) | 105% (inactive) | 102% (inactive) | 93.9% (inactive) | 104% (inactive) | 100% (inactive) | 105% (inactive) | 94.2% (inactive) | 51.4% (inactive) | 55.7% (inactive) | 93.8% (inactive) | 30.4% (inactive) | 33.8% (inactive) | – | 75.5% (inactive)
Oc1ccc(/C=N/NC(=S)Nc2ccccc2)nc1 | 34.6% (inactive) | 31.4% (inactive) | 42% (inactive) | 14.7% (inactive) | 23.3% (inactive) | – | -9.22% (active) | -18.7% (active) | 43.1% (inactive) | 11.8% (inactive) | 32.6% (inactive) | 20.2% (inactive) | 31.2% (inactive) | 7.96% (active) | – | 6.28% (active) | -35.2% (active) | 12.3% (inactive) | –
CN(C)C(=O)SC1=C(c2c(Cl)cccc2Cl)C(=O)c2ccccc21 | -35.3% (active) | 49.3% (inactive) | 97.4% (inactive) | 90% (inactive) | 77% (inactive) | – | 26.7% (inactive) | -48% (active) | -34.1% (active) | 136% (inactive) | 0.799% (active) | 82.3% (inactive) | -43.7% (active) | -28.9% (active) | 115% (inactive) | 0.862% (active) | – | -43.2% (active) | -34.4% (active)
OC(CNc1ccnc2cc(Cl)ccc12)CNc1ccnc2cc(Cl)ccc12 | 7.67% (active) | 31.8% (inactive) | 41.3% (inactive) | 3.22% (active) | 69.7% (inactive) | 53.7% (inactive) | 88.3% (inactive) | -79.2% (active) | -82.7% (active) | 104% (inactive) | 78.6% (inactive) | 37.9% (inactive) | 87.5% (inactive) | 101% (inactive) | 76.9% (inactive) | -15.8% (active) | 12% (inactive) | – | –
COc1ccccc1/C=C\C(=O)c1ccccc1 | 41.9% (inactive) | 77.8% (inactive) | 79.4% (inactive) | 45.6% (inactive) | 61.8% (inactive) | 72.3% (inactive) | 77.2% (inactive) | 28.6% (inactive) | 94.9% (inactive) | 87.6% (inactive) | 85.2% (inactive) | 76.8% (inactive) | 104% (inactive) | 83.2% (inactive) | 101% (inactive) | 11% (inactive) | – | – | 44.1% (inactive)
CNC(=O)N/N=C/c1ccc([N+](=O)[O-])o1 | 102% (inactive) | 114% (inactive) | 94.9% (inactive) | 96.9% (inactive) | 92.7% (inactive) | – | – | 89.1% (inactive) | 111% (inactive) | 97.1% (inactive) | 107% (inactive) | 90.7% (inactive) | 111% (inactive) | 114% (inactive) | 102% (inactive) | 96.8% (inactive) | 82.7% (inactive) | 106% (inactive) | 90.5% (inactive)
